# High-throughput results deposited in PubChem BioAssay by National Center for Advancing Translational Sciences (NCATS).
# The entries come from a sample that favours hits as a whole.
# Pf Dd2 inh – Plasmodium falciparum Dd2 growth inhibition. 120,000 compounds, 4.3% hits. Potency, µM (doses to about 28.9 µM), most hits filed as inhibitors. AID 1347417. P. falciparum Dd2 growth, SYBR Green, 72 h; active = well fitted inhibition curve with a large enough effect; note: nearly all actives have a fitted effect of over 65% in size
#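 Infected erythrocytes (Dd2, 0.3% parasitemia, 2.5% hematocrit final) are added to compound in RPMI-1640/Albumax II medium, grown 72 h at 37C in low oxygen, then lysed with saponin/Triton-X containing SYBR Green and read by fluorescence.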
# Numbers stand for hits; - = inactive; [ ] = dose if it differs, or a comment.
SMILES,Pf Dd2 inh
CSc1cccc(NC(=O)NC[C@H]2C[C@@H]3CCN2C[C@@H]3CN2CCN(c3ncccn3)CC2)c1,-
O=C(O)CCC(=O)N1Cc2ccccc2CC2(CCCCN2Cc2ccncc2)C1 (centres undefined),-
O=C(NC1CCCCCC1)c1ccc2c(c1)sc1nc(-c3ccc(F)cc3)cn12,-
COc1cccc(C(=O)N2CCC3(CC2)NC(=O)N(c2ccccc2)N3)c1,-
O=C1CCC2(CCN1CC1CC1)CCN(S(=O)(=O)c1cccnc1)CC2,-
COc1ccc2c(CNCc3ccccc3OC)c(C(=O)O)n(Cc3ccc(F)cc3Cl)c2c1,-[0.0462 µM]
CCCNC(=O)N1CC(Oc2cccc(-c3nc(-c4ccccc4)no3)c2)C1,2µM
COCCOC1CCN(C(=O)NCc2ccc(C)cc2)CC1,-
Cn1c(SCC(=O)Nc2ccccc2F)nc2c([nH]c3ccccc32)c1=O,-
CCOc1ccc(Nc2nc(C)c(NC(=O)c3ccc(C)cc3)c(Nc3ccc(OCC)cc3)n2)cc1,-
COc1ccc(C(=O)N2CCCC(n3cc(-c4nc(C5CC5)no4)nn3)C2)cn1 (centres undefined),-
O=C(CSc1nc2c([nH]c3ccccc32)c(=O)n1-c1ccccc1)N1CCCCCC1,-
COc1ccc(C2Cn3cnc(C(=O)N4CCC(C(=O)NCc5ccccn5)CC4)c3CO2)cc1 (centres undefined),-
COc1cc(OC)c(NS(=O)(=O)c2ccc3c(c2)NC(=O)CCS3)cc1Cl,-
COc1cc(OC)c(-c2c(-c3ccccc3)ncn2CCF)cc1OC,10µM
Cc1cc(OCC(=O)N(Cc2ccc(N(C)C)cc2)Cc2ccco2)cc(C)c1Cl,-
CN(Cc1cc(C2CC2)n[nH]1)c1nccc(-c2cccnc2)n1,-
O=C(NC1CCCC1)N1CCC(OCCOc2cccnc2)CC1,-
O=C(Nc1ccc([C@@H](O)[C@H]2COCC(=O)N2CCCc2ccccc2)cc1)c1cnccn1,12.6µM
COc1cccc([S+](=O)([O-])N2CCCC3(CC(C(C)C)=NO3)C2)c1 (centres undefined),-
CC(=O)Nc1cccc(-c2ccnc(-c3nnc(C)n3CCc3ccccc3)c2)c1,7.94µM
O=C(CSc1ncc(-c2ccccc2)[nH]1)Nc1cccc(C(F)(F)F)c1,-[0.594 µM]
CN1CCCN(C(=O)CCc2ccccc2)c2ccccc21,-
Cc1nc(SCC(=O)Nc2ccc(Cl)cc2C(F)(F)F)[nH]c(=O)c1Cc1ccccc1,-
Cc1nc(C)c(C(=O)NCC(=O)N2CCCCCCNC(=O)CC2c2ccccc2)s1 (centres undefined),-
SMILES,Pf Dd2 inh
COc1ccc(CNC(=O)Cn2c(=O)cc(C)c3c(C)nn(-c4cccc(Cl)c4C)c32)cc1,-
COCCCNC(=O)C1CCN(Cc2cc3ccccc3n2Cc2ccccc2C)CC1,-
COc1ccc(CNC[C@H]2O[C@H](Cc3cc(COc4ccccc4)on3)CC[C@@H]2O)cc1,4µM
CCN(CC)S(=O)(=O)c1ccc2c(c1)N(CC(=O)Nc1cccc(C(C)=O)c1)C(=O)CO2,-
Cc1ccccc1Nc1cnc2ccc(-c3cccc(CO)c3)nn12,2.5µM
O=C(NCc1ccc(Cl)nc1)c1cnn2c1CN(C(=O)c1ccccc1F)CC2,-
CN(CC(N)=O)C(=O)[C@@H]1[C@@H](NC(=O)Nc2ccc(F)cc2F)CCN1C(=O)CC(C)(C)C,-
Cc1ccc(-c2nn(-c3cccc(F)c3)cc2CN(C)CCO)o1,7.94µM
CCOC(=O)C1CCN(C(=O)c2ccc3c(c2)sc2nc(-c4ccc(OCC)cc4)cn23)CC1,8.91µM
CCN(CC)c1ccc(C2C(C(N)=O)=C(C)Nc3ncnn32)cc1 (centres undefined),-
COC(=O)c1ccccc1NC(=O)CSc1n[nH]c(C)n1,-
Cc1cccc(-c2nn3c(=O)cc(CN4CCN(S(=O)(=O)c5ccc(Cl)cc5)CC4)nc3s2)c1,8.91µM
O=[S+]([O-])(Nc1cccnc1)c1ccc2c(c1)OCCN(Cc1ccccc1F)C2,-
COc1ccccc1C(=O)N1CCC2(CC1)NC(=O)N(c1cccc(F)c1)N2,-
Cc1ccc(OCc2nc(C3CN(C(=O)C4CCCO4)C3)no2)cc1 (centres undefined),-
Cn1cccc1CN1CCC2(CC1)C(=O)NCN2Cc1ccc(Cl)cc1,-
COCCNC(=O)CCCN1C(=O)COc2ccc(C(=O)COc3ccc(C)cc3Cl)cc21,-
CCOc1ncccc1C(=O)N1CC[C@@](O)(C2CCOCC2)[C@H](C)C1,-
CCC(O)c1cc2n(n1)CCCN(CCn1c(=O)oc3ccccc31)C2 (centres undefined),-
COc1ccccc1CN1CCOc2cc([S+](=O)([O-])N(C)C)ccc2C1,-
CCCCC(=O)Oc1ccc2oc(-c3ccc(OC)cc3)cc(=O)c2c1,-
COc1cc2c(cc1OC)C(CNC(=O)c1ccco1)N(C(=O)Nc1cccc(F)c1)CC2 (centres undefined),-
COc1cccc(NC(=O)Cn2nc3c(cc2=O)CN(C(C)=O)CC3)c1,-
COC(=O)c1c(C)oc2ccc(N(C(=O)Oc3ccccc3)S(=O)(=O)c3ccc(C(C)(C)C)cc3)cc12,-
CCCn1c2ccccc2c2nnc(SCC(=O)Nc3cccc(C(C)=O)c3)nc21,-
